Experiment [1] concerns the target Retinoic acid receptor RXR-alpha (Homo sapiens) (UniProt P19793). Kind of experiment: ATG_RXRa_TRANS: Attagene TRANS-FACTORIAL HepG2 Assay for human Retinoid X Receptor alpha (RXRa) (AID 2283012; active means hit-call score of the fitted dose curve at least 0.9, where 1 is the maximum). Put shortly:
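Chimeric NR-GAL4 trans-activation in HepG2, 24 h treatment; reporter transcripts quantified by fluorescence on capillary electrophoresis, analysed for upward change from DMSO.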

The target of experiment [2] is human Retinoid X Receptor beta (RXRb), RXRB (gene 6257) (UniProt P28702). Kind of experiment: ATG_RXRb_TRANS: Attagene TRANS-FACTORIAL HepG2 Assay for human Retinoid X Receptor beta (RXRb) (AID 2283013; active means hit-call score of the fitted dose curve at least 0.9, where 1 is the maximum). The procedure, abridged:
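After a 24 h incubation with test chemical, transfected HepG2 cells carrying NR-Gal4 fusions and GAL4-UAS reporter transcription units yield RNA whose reporter cDNA is FAM-labelled, HpaI-cut and sized by capillary electrophoresis; increases over DMSO are scored.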

Experiment [3] has as its target human Thyroid Receptor alpha (THRa1), THRA (gene 7067) (UniProt P10827). Description: ATG_THRa1_TRANS: Attagene TRANS-FACTORIAL HepG2 Assay for human Thyroid Receptor alpha (THRa1) (AID 2283014; active means hit-call score of the fitted dose curve at least 0.9, where 1 is the maximum). Put shortly: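 HepG2 cells transiently transfected with chimeric NR-Gal4 and GAL4-UAS reporter units, dosed 24 h. Reporter mRNA quantified by RT-PCR, fluorescent labeling, HpaI digestion and capillary electrophoresis; gain-of-signal fit versus DMSO.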

Read-out in experiment [4]: E-selectin (Homo sapiens) (UniProt P16581)
Description: BSK_3C_Eselectin: BioMAP Diversity Plus: 3C Assay for Eselectin Biomarker Activity (AID 2283015).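 On outcome: cell surface E-selectin protein quantified by ELISA 24 h after dosing.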 The conditions noted are these: primary human endothelial cells (HUVEC); actives raise or lower the signal. Put shortly:
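Primary human umbilical vein endothelial cells (3C system), read 24 h after compound addition; E-selectin measured by ELISA. Bidirectional curve fitting against DMSO baseline; cytotoxicity by parallel SRB total-protein staining.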

Read-out in experiment [5]: Interleukin-1 alpha (IL1a), IL1A (gene 3552)
Kind of experiment: BSK_BE3C_IL1a: BioMAP Diversity Plus: BE3C Assay for Interleukin-1 alpha (IL1a) Biomarker Activity (AID 2283016). The conditions noted are these: primary human bronchial epithelial cells; actives raise or lower the signal. The procedure, abridged:
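Measured in human lung primary bronchial epithelial cells: IL-1a by ELISA at 24 h after dosing, with bidirectional fitting against DMSO.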

Read-out in experiment [6]: Monocyte Chemoattractant Protein-1 (MCP1), CCL2 (gene 6347)
Description: BSK_3C_MCP1: BioMAP Diversity Plus: 3C Assay for Monocyte Chemoattractant Protein-1 (MCP1) Biomarker Activity (AID 2283017). The note with it: primary human endothelial cells (HUVEC); actives raise or lower the signal. The procedure, abridged:
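Human umbilical vein endothelial cells (3C system) exposed to chemicals for 24 h; MCP-1 quantified by ELISA against the DMSO baseline with bidirectional fitting, and parallel SRB staining used to assess cytotoxicity.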

Read-out in experiment [7]: Monocyte Chemoattractant Protein-1 (MCP1), CCL2 (gene 6347)
Description: BSK_4H_MCP1: BioMAP Diversity Plus: 4H Assay for Monocyte Chemoattractant Protein-1 (MCP1) Biomarker Activity (AID 2283018). The conditions noted are these: primary human endothelial cells (HUVEC); actives raise or lower the signal. Put shortly: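 Primary human umbilical vein endothelium is exposed to chemical for 24 h before MCP-1 is assayed by ELISA. Concentration-response fitted bidirectionally relative to DMSO.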

Read-out in experiment [8]: Human Leukocyte Antigen - DR isotype (HLADR), HLA-DRA (gene 3122)
Description: BSK_3C_HLADR: BioMAP Diversity Plus: 3C Assay for Human Leukocyte Antigen - DR isotype (HLADR) Biomarker Activity (AID 2283019). The note with it: primary human endothelial cells (HUVEC); actives raise or lower the signal. Put shortly: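 HUVEC monoculture, HLA-DR measured by ELISA 24 h after chemical dosing. Fitted bidirectionally against DMSO baseline; parallel SRB staining assessed cytotoxicity, with 3C proliferation read by SRB at 48 h.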

Read-out in experiment [9]: Interleukin-8 (IL8), CXCL8 (gene 3576)
Description: BSK_3C_IL8: BioMAP Diversity Plus: 3C Assay for Interleukin-8 (IL8) Biomarker Activity (AID 2283020). The conditions noted are these: primary human endothelial cells (HUVEC); actives raise or lower the signal. The procedure, abridged: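 Using DMSO-treated wells as the baseline, bidirectional curve fitting was applied to ELISA-measured IL-8 from human umbilical vein endothelial cultures sampled 24 h after compound addition.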

Read-out in experiment [10]: Monokine induced gamma interferon (MIG), CXCL9 (gene 4283)
Kind of experiment: BSK_3C_MIG: BioMAP Diversity Plus: 3C Assay for Monokine induced gamma interferon (MIG) Biomarker Activity (AID 2283021).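 On AC50: MIG protein level measured by immunoassay in the treated endothelial cultures.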 The conditions noted are these: primary human endothelial cells (HUVEC); actives raise or lower the signal. Put shortly: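 ELISA-measured MIG in dosed HUVEC 3C cultures at 24 h, analysed by bidirectional fitting with DMSO defining baseline activity.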

Several values for one entry are separate records, joined by “and”; a condition that tells them apart may be missing. Identical values can stand only once. Records with an inconclusive call do not appear. Where a structure was tested more than once in an assay, its records may differ in their call. Activity calls are given as the source filed them. How the source made its calls, unless noted: active means hit-call score of the fitted dose curve at least 0.9, where 1 is the maximum; inactive means score below 0.9.

human Retinoid X Receptor beta (RXRb), RXRB (gene 6257), sequence (P28702 whole entry, looked up, the tested form may be a part): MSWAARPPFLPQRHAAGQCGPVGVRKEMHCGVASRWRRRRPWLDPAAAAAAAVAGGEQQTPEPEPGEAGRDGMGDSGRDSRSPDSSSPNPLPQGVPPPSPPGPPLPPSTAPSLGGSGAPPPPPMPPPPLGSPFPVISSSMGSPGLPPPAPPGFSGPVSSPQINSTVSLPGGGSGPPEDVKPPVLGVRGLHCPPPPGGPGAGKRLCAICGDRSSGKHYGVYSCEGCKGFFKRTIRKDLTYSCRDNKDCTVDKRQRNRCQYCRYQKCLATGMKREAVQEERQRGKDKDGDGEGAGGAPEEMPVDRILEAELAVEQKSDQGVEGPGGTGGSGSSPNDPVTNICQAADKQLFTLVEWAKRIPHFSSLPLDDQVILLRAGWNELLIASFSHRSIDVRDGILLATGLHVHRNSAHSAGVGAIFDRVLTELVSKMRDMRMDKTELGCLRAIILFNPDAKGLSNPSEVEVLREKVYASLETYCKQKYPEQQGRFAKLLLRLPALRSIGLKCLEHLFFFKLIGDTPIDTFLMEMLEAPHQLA
E-selectin (Homo sapiens), sequence (P16581 whole entry, looked up): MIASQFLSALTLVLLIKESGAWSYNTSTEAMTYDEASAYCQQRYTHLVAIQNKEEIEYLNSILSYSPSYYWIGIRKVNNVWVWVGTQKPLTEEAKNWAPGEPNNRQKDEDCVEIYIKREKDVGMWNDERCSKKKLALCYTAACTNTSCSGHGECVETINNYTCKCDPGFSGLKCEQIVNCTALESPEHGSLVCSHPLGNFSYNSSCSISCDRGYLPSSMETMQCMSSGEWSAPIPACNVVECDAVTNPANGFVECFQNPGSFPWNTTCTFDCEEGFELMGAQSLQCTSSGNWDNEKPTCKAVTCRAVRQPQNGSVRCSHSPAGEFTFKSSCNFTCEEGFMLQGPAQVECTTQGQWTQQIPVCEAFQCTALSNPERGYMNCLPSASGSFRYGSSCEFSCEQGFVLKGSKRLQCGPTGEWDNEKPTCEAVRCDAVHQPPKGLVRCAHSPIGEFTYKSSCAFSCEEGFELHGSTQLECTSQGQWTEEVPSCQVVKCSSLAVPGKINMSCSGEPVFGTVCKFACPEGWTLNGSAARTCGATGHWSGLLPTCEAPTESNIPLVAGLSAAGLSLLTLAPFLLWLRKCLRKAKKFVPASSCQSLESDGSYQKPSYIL
Retinoic acid receptor RXR-alpha (Homo sapiens), sequence (P19793 whole entry, looked up, the tested form may be a part): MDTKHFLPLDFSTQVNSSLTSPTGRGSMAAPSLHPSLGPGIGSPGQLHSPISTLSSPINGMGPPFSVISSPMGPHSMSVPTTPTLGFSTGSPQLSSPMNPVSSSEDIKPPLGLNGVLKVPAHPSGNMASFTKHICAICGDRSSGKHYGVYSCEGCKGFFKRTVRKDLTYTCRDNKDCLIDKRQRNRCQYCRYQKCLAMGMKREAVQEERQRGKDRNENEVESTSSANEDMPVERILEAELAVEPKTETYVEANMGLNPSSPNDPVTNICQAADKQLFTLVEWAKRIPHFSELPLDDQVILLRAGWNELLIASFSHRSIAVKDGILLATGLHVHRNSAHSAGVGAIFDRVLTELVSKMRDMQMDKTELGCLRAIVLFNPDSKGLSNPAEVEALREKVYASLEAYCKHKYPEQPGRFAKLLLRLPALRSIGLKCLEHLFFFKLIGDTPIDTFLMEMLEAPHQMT
human Thyroid Receptor alpha (THRa1), THRA (gene 7067), sequence (P10827 whole entry, looked up, the tested form may be a part): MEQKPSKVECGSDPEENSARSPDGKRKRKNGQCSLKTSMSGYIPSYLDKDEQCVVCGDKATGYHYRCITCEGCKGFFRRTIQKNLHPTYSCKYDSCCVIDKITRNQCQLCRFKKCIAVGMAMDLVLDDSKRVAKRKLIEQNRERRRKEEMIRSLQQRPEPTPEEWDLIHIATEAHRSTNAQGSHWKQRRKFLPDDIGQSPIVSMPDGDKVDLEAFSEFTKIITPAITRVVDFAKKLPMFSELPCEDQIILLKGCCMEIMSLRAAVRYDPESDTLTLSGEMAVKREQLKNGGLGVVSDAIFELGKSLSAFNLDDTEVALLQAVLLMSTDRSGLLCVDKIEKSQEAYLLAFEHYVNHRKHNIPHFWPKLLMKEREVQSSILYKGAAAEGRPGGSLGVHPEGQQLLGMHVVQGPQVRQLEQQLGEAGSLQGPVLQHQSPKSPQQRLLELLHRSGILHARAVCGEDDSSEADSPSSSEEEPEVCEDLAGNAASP

As usually defined, the AC50 is the concentration giving half of the maximal activity seen. As for `CCC(C)(C)C1CCC(O)CC1` (stereo not drawn), the molecule was called inactive in experiment [1], in experiment [3], in [4], in experiment [5], in experiment [6] and in [7]. Besides, the outcome in experiment [8], in experiment [9] and in [10] was inactive. For the same molecule, the AC50 in experiment [2] is 58.7 µM (active) [middle of 4 runs].
For `NCC(F)(F)C(F)(F)C(F)(F)C(F)(F)C(F)(F)C(F)(F)C(F)(F)F`, the molecule was called inactive in [1], in [2], in experiment [3], in experiment [4], in experiment [5] and in experiment [6]. Also, the outcome in experiment [7], in experiment [8], in experiment [9] and in [10] was inactive.
Turning to `OCCC(F)(F)C(F)(F)C(F)(F)C(F)(F)C(F)(F)C(F)(F)C(F)(F)C(F)(F)F`, the molecule was called inactive in experiment [1], in [2], in [3], in experiment [4], in experiment [5] and in experiment [6]. Moreover, the outcome in [7], in [9] and in experiment [10] was inactive. In addition, the AC50 was 30 µM (active) in experiment [4]; 18.2 µM (active) and 18.6 µM (active) in experiment [5]; 42.5 µM (active) and 24.3 µM (active) in experiment [6]; 43.6 µM (active) in experiment [7]; 20 µM (active) and 27.8 µM (active) and 30 µM (active) in experiment [8]; 48.2 µM (active) in [9]. For the same molecule, the half-maximal activity concentration (AC50) in experiment [10] was 48.6 µM (active).
Consider `CCc1nn(C2CCCCC2)c2cc(C3(C#N)CCC(C(=O)O)CC3)ccc12` (stereo not drawn), for which the molecule was called inactive in [1], in experiment [2], in [5], in experiment [7] and in [10]. In addition, the half-maximal activity concentration (AC50) in experiment [4] was 9.4 µM (active); in experiment [6], 10.6 µM (active); in experiment [8], 20 µM (active); in experiment [9], 7 µM (active).
With `CCCCCCCCOC(=O)CCCCCCCCC(=O)OCCCCCCCC`, the call in [1], in experiment [2], in experiment [3], in experiment [4], in [5] and in experiment [6] was inactive. Besides, the outcome in experiment [7], in experiment [8], in [9] and in experiment [10] was inactive.
In the case of `Cc1ccc(S(=O)(=O)O)c(C)c1`, the result in experiment [1] and in experiment [2] was inactive. Besides, in experiment [2], the concentration at half-maximal activity (AC50) was 58.6 µM (active).
On to `O=c1c(-c2ccc(O)cc2)coc2cc(O)ccc12`, for which the molecule was classed as inactive in experiment [1], in experiment [2], in [3], in [4], in experiment [5] and in [6]. In addition, the result in [9] and in experiment [10] was inactive. Besides, the AC50 in experiment [7] was 13.8 µM (active); in experiment [8], 27.1 µM (active).
As for `C[C@@H]1C[C@H]2[C@@H]3CCC4=CC(=O)C=C[C@]4(C)[C@@]3(F)[C@@H](O)C[C@]2(C)[C@@]1(O)C(=O)COP(=O)(O)O`, the outcome in experiment [1], in experiment [2], in experiment [3], in [4], in experiment [5] and in [6] was inactive. For the same molecule, the outcome in experiment [7], in [8], in [9] and in experiment [10] was inactive.
With `CCCCCCCCCCCCN1CCCC1=O`, the call in experiment [1], in experiment [2] and in experiment [3] was inactive. Moreover, the half-maximal activity concentration (AC50) in experiment [4] is 31.8 µM (active); in experiment [5], 33.2 µM (active); in experiment [6] it was 32.7 µM (active); in experiment [7] it was 27.8 µM (active); in experiment [8], 30.2 µM (active); in experiment [9], 29.4 µM (active). Further, in [10], the concentration at half-maximal activity (AC50) is 36.7 µM (active).
Turning to `OC1CCCCC1`, the call in [1], in experiment [2], in experiment [3], in experiment [4], in experiment [5] and in experiment [6] was inactive. Moreover, the outcome in [7], in experiment [8], in experiment [9] and in experiment [10] was inactive.
Take `OCCC(F)(F)C(F)(F)C(F)(F)C(F)(F)C(F)(F)C(F)(F)F`: the molecule was called inactive in experiment [1], in experiment [2], in experiment [3], in experiment [4], in experiment [5] and in experiment [6]. Further, the result in [7], in experiment [8], in [9] and in experiment [10] was inactive. Besides, the AC50 is 49.8 µM (active) in [6]; 46.1 µM (active) and 42.1 µM (active) in experiment [8]; 45.7 µM (active) in [9]; 44.8 µM (active) and 45.3 µM (active) in experiment [10].
In the case of `O=C(O)c1ccccc1C(c1ccc(O)cc1)c1ccc(O)cc1`, the molecule was classed as inactive in [1], in experiment [2], in experiment [3], in experiment [4], in experiment [5] and in experiment [6]. Moreover, the outcome in experiment [7], in experiment [8], in experiment [9] and in experiment [10] was inactive.
Turning to `CC(O)C(=O)O` (stereo not drawn), the molecule was called inactive in experiment [1], in experiment [2] and in experiment [3].
As to `O=C(/C=C/c1ccc(O)cc1)CC(=O)/C=C/c1ccc(O)cc1`, the molecule was classed as inactive in experiment [1], in [2] and in [3].
In the case of `COC(=O)CCCCC(=O)OC`, the molecule was called inactive in experiment [1], in experiment [2], in [3], in [4], in [5] and in experiment [6]. For the same molecule, the outcome in experiment [7], in experiment [8], in experiment [9] and in experiment [10] was inactive.
For `CCc1ccc(CCOc2ccc(CC3SC(=O)NC3=O)cc2)nc1` (stereo not drawn), the molecule was classed as inactive in experiment [1], in [2], in experiment [3], in experiment [4], in experiment [5] and in experiment [6]. Moreover, the result in experiment [7], in experiment [8], in [9] and in experiment [10] was inactive.
Regarding `C#C[C@]1(O)CC[C@H]2[C@@H]3CCC4=CC(=O)CC[C@@H]4[C@H]3CC[C@@]21C`, the result in experiment [1], in [2], in [3], in experiment [5], in [7] and in experiment [10] was inactive. The AC50 in experiment [4] was 11.5 µM (active); in experiment [6] it was 6.01 µM (active); in [8] it was 7.59 µM (active); in [9], 5.01 µM (active).

Source of the values: PubChem BioAssay (EPA / NIEHS).
